Assay [1] addresses Calcium/calmodulin-dependent protein kinase type II subunit alpha (Homo sapiens) (UniProt Q9UQM7). To be noted: at 1 µM.
For assay [2], the target named is Calcium/calmodulin-dependent protein kinase type II subunit delta (Homo sapiens) (UniProt Q13557). To be noted: at 0.1 µM.
The target is the same in assay [3]. To be noted: at 1 µM.
Assay [4] concerns the target T1, Calcium/calmodulin-dependent protein kinase type IV (Homo sapiens) (UniProt Q16566).
T1 sequence (whole entry): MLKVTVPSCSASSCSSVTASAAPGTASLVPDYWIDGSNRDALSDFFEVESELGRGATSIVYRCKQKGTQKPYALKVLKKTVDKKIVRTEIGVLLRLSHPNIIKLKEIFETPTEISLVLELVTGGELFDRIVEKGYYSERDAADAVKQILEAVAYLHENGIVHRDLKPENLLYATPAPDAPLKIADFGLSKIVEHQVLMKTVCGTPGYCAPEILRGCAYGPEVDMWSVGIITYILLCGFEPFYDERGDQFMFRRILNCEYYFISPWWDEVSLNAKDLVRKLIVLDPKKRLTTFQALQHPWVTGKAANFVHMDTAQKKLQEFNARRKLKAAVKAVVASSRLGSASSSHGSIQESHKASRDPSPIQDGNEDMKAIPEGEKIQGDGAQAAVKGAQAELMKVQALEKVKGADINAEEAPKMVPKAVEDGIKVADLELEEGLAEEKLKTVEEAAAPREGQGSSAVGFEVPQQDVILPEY
To be noted: at 0.1 µM.

In assay [5] the target is T1, Calcium/calmodulin-dependent protein kinase type IV (Homo sapiens). To be noted: at 1 µM.
The target in assay [6] is T2, Serine/threonine-protein kinase Chk1 (Homo sapiens) (UniProt O14757).
T2 sequence (whole entry): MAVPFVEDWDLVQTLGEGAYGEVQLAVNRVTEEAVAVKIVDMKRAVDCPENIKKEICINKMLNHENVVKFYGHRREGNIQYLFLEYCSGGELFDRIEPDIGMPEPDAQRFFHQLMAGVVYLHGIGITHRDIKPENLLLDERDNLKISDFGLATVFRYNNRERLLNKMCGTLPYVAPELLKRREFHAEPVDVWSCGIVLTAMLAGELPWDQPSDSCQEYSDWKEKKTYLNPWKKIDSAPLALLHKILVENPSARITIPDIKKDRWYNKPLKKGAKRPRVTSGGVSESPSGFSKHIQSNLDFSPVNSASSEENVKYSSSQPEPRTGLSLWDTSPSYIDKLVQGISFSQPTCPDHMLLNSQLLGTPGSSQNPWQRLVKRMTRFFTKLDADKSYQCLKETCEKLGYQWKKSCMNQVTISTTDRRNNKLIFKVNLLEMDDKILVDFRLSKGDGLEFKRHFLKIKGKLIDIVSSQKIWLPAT
To be noted: at 0.1 µM.

Assay [7] deals with T2, Serine/threonine-protein kinase Chk1 (Homo sapiens). To be noted: at 1 µM.
Assay [8] addresses Serine/threonine-protein kinase Chk2 (Homo sapiens) (UniProt O96017). To be noted: at 0.1 µM.
For assay [9] the target is unchanged. To be noted: at 1 µM.
Assay [10] has as its target Death-associated protein kinase 1 (Homo sapiens) (UniProt P53355). To be noted: at 0.1 µM.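 Also: reported figure is the mean inhibition of DAPK1.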

Calcium/calmodulin-dependent protein kinase type II subunit delta (Homo sapiens), sequence (Q13557 whole entry): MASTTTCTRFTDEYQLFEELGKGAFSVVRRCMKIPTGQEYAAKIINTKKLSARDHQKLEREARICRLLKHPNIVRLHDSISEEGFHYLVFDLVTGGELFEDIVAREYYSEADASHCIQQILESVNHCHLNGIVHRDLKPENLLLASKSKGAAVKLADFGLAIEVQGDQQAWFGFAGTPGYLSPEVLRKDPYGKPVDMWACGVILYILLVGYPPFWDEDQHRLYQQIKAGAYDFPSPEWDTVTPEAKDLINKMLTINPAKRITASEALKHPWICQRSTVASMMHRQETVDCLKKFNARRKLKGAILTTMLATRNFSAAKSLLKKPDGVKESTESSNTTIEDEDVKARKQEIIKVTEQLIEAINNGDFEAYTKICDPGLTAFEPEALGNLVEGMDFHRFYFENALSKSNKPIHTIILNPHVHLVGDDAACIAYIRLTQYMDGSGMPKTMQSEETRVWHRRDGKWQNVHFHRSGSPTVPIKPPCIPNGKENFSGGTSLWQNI
Calcium/calmodulin-dependent protein kinase type II subunit alpha (Homo sapiens), sequence (Q9UQM7 whole entry): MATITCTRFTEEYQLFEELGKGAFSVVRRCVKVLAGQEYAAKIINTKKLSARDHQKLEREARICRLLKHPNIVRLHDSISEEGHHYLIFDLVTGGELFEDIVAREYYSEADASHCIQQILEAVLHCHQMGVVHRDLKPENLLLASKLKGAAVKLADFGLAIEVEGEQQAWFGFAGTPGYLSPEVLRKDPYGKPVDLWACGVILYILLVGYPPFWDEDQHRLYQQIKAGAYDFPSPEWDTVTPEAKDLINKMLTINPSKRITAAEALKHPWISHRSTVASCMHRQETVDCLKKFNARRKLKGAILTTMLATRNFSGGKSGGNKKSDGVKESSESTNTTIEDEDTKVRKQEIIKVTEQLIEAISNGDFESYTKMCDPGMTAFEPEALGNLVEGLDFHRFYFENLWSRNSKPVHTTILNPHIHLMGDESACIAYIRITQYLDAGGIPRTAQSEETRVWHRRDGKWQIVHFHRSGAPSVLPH
Death-associated protein kinase 1 (Homo sapiens), sequence (P53355 whole entry, looked up): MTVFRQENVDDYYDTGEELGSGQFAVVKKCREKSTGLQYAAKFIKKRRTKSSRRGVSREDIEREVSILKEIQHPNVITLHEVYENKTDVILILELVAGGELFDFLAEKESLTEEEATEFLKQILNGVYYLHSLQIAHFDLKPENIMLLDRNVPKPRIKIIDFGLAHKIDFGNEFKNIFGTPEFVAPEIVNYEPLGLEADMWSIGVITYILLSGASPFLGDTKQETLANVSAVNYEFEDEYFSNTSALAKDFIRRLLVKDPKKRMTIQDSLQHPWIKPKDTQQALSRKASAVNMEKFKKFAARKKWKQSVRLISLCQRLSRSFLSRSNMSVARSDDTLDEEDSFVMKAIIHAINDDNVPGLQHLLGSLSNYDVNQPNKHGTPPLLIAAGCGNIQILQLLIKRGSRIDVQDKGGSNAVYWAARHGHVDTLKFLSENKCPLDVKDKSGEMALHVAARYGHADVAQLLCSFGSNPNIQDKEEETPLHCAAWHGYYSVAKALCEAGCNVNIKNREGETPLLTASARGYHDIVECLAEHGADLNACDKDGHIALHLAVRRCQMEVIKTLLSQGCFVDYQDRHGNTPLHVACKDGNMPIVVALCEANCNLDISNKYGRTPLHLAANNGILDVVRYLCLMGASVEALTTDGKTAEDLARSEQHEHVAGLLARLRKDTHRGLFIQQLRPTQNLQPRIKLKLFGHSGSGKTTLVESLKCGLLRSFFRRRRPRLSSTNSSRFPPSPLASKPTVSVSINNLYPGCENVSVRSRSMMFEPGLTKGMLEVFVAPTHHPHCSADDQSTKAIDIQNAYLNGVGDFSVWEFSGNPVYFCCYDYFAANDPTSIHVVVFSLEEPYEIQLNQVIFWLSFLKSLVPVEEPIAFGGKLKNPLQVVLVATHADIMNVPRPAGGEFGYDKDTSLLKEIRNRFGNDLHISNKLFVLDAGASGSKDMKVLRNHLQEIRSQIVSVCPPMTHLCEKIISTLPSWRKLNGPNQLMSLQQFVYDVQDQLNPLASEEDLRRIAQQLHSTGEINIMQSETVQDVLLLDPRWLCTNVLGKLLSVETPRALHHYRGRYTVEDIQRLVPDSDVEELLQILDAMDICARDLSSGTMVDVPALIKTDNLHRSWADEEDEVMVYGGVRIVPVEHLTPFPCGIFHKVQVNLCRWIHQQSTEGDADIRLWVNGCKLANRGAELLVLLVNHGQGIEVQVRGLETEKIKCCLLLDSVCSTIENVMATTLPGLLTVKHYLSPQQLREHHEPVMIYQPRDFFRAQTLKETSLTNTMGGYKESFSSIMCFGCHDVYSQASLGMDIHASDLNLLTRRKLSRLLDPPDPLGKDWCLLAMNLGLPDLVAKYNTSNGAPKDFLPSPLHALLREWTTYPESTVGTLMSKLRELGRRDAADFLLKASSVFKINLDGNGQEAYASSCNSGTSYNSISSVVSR
Serine/threonine-protein kinase Chk2 (Homo sapiens), sequence (O96017 whole entry): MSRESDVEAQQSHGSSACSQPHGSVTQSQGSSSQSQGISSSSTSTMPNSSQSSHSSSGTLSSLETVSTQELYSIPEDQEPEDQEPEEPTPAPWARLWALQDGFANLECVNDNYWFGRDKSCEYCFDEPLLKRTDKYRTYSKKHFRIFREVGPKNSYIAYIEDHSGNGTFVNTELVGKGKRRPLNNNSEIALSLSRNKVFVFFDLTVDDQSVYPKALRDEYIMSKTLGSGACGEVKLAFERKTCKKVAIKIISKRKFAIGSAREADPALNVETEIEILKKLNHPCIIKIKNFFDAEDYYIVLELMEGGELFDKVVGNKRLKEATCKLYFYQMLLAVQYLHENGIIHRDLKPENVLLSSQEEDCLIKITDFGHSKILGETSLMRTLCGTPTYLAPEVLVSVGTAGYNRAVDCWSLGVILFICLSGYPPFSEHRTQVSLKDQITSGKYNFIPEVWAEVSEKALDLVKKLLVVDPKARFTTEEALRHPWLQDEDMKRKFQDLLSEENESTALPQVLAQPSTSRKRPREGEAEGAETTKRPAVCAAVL

As for `CCn1c(-c2nonc2N)nc2c(C#CC(C)(C)O)ncc(OC[C@@H]3CCCN3)c21`, the inhibition was -2.05% in [1]; 0.64% in assay [2]; 0.35% in assay [3]; 0.16% in assay [4]; -0.65% in assay [5]; -1.63% in assay [6]. Moreover, the inhibition is 2.95% in assay [7], 0.37% in assay [8], 1.08% in [9] and 1.35% in [10].

`NC(=O)c1sc(-n2cnc3cc(C(F)(F)F)ccc32)cc1OCc1ccccc1Br`: the inhibition in assay [1] is -0.17%; in assay [2], 2.18%; in assay [3], 1.35%; in assay [4] it was 2.89%; in [5], 1.08%; in [6], -0.06%. The inhibition in assay [7] stood at 0.96%; in [8], 1.22%; in [9] it was 0.32%; in [10], 1.27%.

As to `NS(=O)(=O)c1ccc(-c2ccc3c(NC(=O)C4CC4)n[nH]c3c2)cc1`, the inhibition in assay [1] was found to be 3.21%; in [2], 2.57%; in assay [3], 3.65%; in assay [4], 0.18%; in assay [5], 0.35%; in assay [6] it was 1.61%. The inhibition in assay [7] is 4.16%; in assay [8], 1.56%; in assay [9] it was 2.29%; in assay [10], 3.27%.

`COc1cc(C=NNc2ncnc3c2cnn3Cc2ccccc2)ccc1O`: the inhibition was -4.25% in assay [1]; -4.62% in assay [2]; -0.47% in assay [3]; -2.48% in [4]; -3.98% in assay [5]; -2.18% in assay [6]. Besides, the inhibition in [7] was -3.22%; in [8], -3.42%; in assay [9], -3.47%; in [10], -3.06%.

For the compound `COc1cc2c(cc1Nc1nc(Nc3ccsc3C(N)=O)c3cc[nH]c3n1)N(C(=O)CN(C)C)CCC2`, the inhibition in [1] was -4.91%; in [2], 3.02%; in [3], 13%; in assay [4], 2.85%; in [5], 12.1%; in [6], -2.04%. The results for the inhibition in assay [8], in assay [9] and in assay [10] were 2.31%, 11.8% and 2.17%, respectively.

With `COc1cccc(COc2cc(-n3cnc4ccccc43)sc2C(N)=O)c1`, the inhibition is -0.42% in [1]; 0.07% in [2]; -0.84% in assay [3]; 2.92% in assay [4]; -0.29% in assay [5]; 2.18% in [6]. In addition, the inhibition in assay [7] is -2.21%; in [8], -0.72%; in [9], -0.59%; in [10], 1.92%.

`CCn1c(-c2nonc2N)nc2c(C#CCN)ncc(OCCCN)c21`: the inhibition in [1] is -1.33%; in assay [2] it was -4.81%; in assay [3], -4.58%; in assay [4], -6%; in assay [5], -5.56%; in assay [6], -3.81%. Also, the inhibition in assay [7] was 0.26%; in assay [8] it was -1.17%; in assay [9], 0.23%; in assay [10], -2.99%.

Take `CCn1c(-c2nonc2N)nc2c(C#CC(C)(C)O)ncc(OCC3CCNCC3)c21`: the inhibition in [1] is 2.25%; in assay [2], 2.49%; in assay [3] it was 4.75%; in assay [4] it was -2.07%; in [5], -2.31%; in [6] it was -0.5%. Further, the inhibition worked out at 5.91% in [7], 2.91% in assay [8], 6.65% in assay [9] and 1.8% in [10].

As for `COc1cccc(-n2ncc3c(N/N=C/c4ccncc4)ncnc32)c1`, the inhibition in assay [1] was 6.87%; in assay [2] it was 4.21%; in [3], 12.8%; in [4] it was -0.17%; in assay [5], -1.96%; in assay [6], 3.28%. Also, the inhibition was found to be 5.7% in assay [7], 2.56% in assay [8], 4.89% in [9] and 4.45% in assay [10].

Turning to `CCn1c(-c2nonc2N)nc2c(C#CC(C)(C)O)nc(O[C@@H](CN)c3ccccc3)cc21`, the inhibition in [1] was 1.68%; in [2] it was -0.76%; in [3] it was 14.3%; in [4], -0.23%; in assay [5], 4.51%; in assay [6] it was -3.48%. For the same compound, the inhibition in [7] is 31.1%; in [8], 2.31%; in [9], 26.7%; in assay [10], -0.91%.

Regarding `NS(=O)(=O)c1ccc(N/C=C2\C(=O)Nc3ccc4ncsc4c32)cc1`, the inhibition was 3.49% in assay [1]; 4.43% in [2]; 16.3% in assay [3]; -1.62% in assay [4]; -1.06% in [5]; 7.84% in [6]. For the same compound, the inhibition in [7] came out at 33%; in assay [8], 4.73%; in [9] it was 19.1%; in assay [10], 5.66%.

For `Nc1nonc1-c1nc2cnccc2n1C1CCCCC1`, the inhibition in assay [1] was 0.68%; in assay [2], -1.42%; in [3], 4.05%; in assay [4], 1.07%; in [5], 1.19%; in assay [6], -0.67%. The inhibition in assay [7] is 1.88%; in [8], -2%; in assay [9], -1.47%; in assay [10], -1.34%.

Consider `Cc1cc(-c2ccco2)cc(C)c1/C=C/c1cncc(-c2nn[nH]n2)c1`, for which the inhibition was -0.97% in assay [1]; -0.09% in [2]; 0.35% in assay [3]; 1.45% in assay [4]; 1.06% in [5]; -8.36% in assay [6]. Also, the inhibition is -1.92% in assay [7], -0.74% in assay [8], -0.4% in assay [9] and 1.92% in assay [10].

On to `Fc1ccc(-c2ncn(C3CCNCC3)c2-c2ccnc(Oc3ccccc3)n2)cc1`, for which the inhibition in assay [1] is -2.16%; in assay [2], 1.37%; in assay [3] it was 2.5%; in assay [4] it was -1.82%; in [5], -2.43%; in assay [6], -1.72%. The inhibition in [7] was 0.04%; in assay [8], 1.16%; in [9], 1.46%; in [10] it was -0.62%.

Usually inhibition stands for the drop in the measured response relative to a control, in per cent.

Values taken from ChEMBL document CHEMBL1961873, “Compounds: GSK PKIS; Assays: Nanosyn kinase panel” (2012).
